# FMDV inh: foot and mouth disease virus antiviral activity | AID 1159524 | Potency, µM (highest dose often 57.9 µM), most hits filed as inhibitors | 410,000 tested, 1.2% active | FMDV antiviral cell-based qHTS; calls by dose curve; tested in HEK293T cells; further: read-out not given here; nearly all actives have a fitted effect of over 45% in size
# HCV inh: HCV inhibition. Huh7.5.1 HCVcc-Cre infection, luciferase reporter, 44 h. Potency, µM (titrated, usually from 41.8 µM), actives largely listed as inhibitors. 340,000 tested, 3.4% active. AID 651820; active means well fitted inhibition curve with a large enough effect; inconclusive means small, poorly fitted or top-dose-only effect, or another doubt; inactive means no such curve, though single readings can be large or run the other way
#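 After 44 h co-culture of compound, cells and HCVcc-Cre (~0.5 moi), substrate is added for 15 min at room temperature and luciferase measured over 15 sec. Cells were seeded at 1,000/well and pre-cultured 4 h.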
# Lassa entry inh: inhibitors of Lassa virus binding or cell entry | Lassa virus pseudotype entry inhibition, cell reporter | Potency, µM (doses to about 37.9 µM), most hits filed as inhibitors | 300,000 tested, 1.2% active | AID 540256; calls by dose curve; tested in HEK293 cells; further: nearly all actives have a fitted effect of over 50% in size
# Marburg entry inh: blocks Marburg virus binding to or entry into cells; Potency, µM (highest dose often 37.8 µM), most hits filed as inhibitors; Marburg virus pseudotyped entry inhibition, cell reporter; 300,000 tested, 1.8% active; calls by dose curve; tested in HEK293 cells
# Cycloheximide cs: counter-screen hit for Shiga toxin inhibitors, cycloheximide; cell reporter, cycloheximide protein synthesis inhibition counterscreen; max response, %; 300,000 tested, 12% active; AID 2314; in the data active means max response mostly above about 13%, no sharp cut-off; inactive means mostly below about 14%; further: read at 38.3 µM for the half of the compounds with a filed dose
# Shiga inhibitor: inhibitors of Shiga toxin in Vero cells | AID 2315 | inhibition, % at 38.7 µM | 290,000 tested, 9.2% active | Vero cells, Shiga toxin protein synthesis inhibition reporter; in the data active means inhibition mostly above about 28%, no sharp cut-off; inactive means mostly below about 43%
# A number is an active result; n = inactive; u = inconclusive; x = no result shown; + = active, no number; [ ] = remark or other dose. Most compounds without a hit are left out; they make up all but 13% or so of the library.
SMILES,FMDV inh,HCV inh,Lassa entry inh,Marburg entry inh,Cycloheximide cs,Shiga inhibitor
N[C@H](Cc1cccc(-c2ccccc2CP(=O)(O)O)c1)C(=O)O,x,x,x,n,x,x
CCc1ccc(C(=O)/C=C/c2ccc([N+](=O)[O-])o2)cc1,35.5µM,n,u,u,12.6,n
O=C(NC1CCCCC1)c1ccc(S(=O)(=O)NCc2ccco2)cc1,n,n,n,n,n,n
O=C(NCCc1cnn(-c2ccccc2)c1)c1cc(COc2c(F)cccc2F)on1,n,u,n,u,27.2,67.6
COC(=O)c1cc(NC(=O)c2cc(-c3ccc(C(F)(F)F)cc3)oc2C(F)(F)F)ccc1N1CCOCC1,u,3.55µM,u,11.2µM,n,n
Cc1nn(-c2ccccc2)c(C)c1C(=O)OCC(=O)c1c(N)n(CC(C)C)c(=O)n(C)c1=O,32µM,5.6µM,6.5µM,u,n,n
CC(=O)C1=C(O)C(=O)N(c2ccc(Br)cn2)C1c1ccc(F)cc1 (stereo unspecified),n,n,n,n,37.5,74.8
CN(CCOc1ccccc1)CC(=O)Nc1ccc(Cl)c(S(=O)(=O)N(C)C)c1,u,n,u,u,n,n
O=C(Nc1ccc(N=Nc2ccccc2)cc1)c1ccccc1Cl,n,u,u,u,27,73
C/C(=N\Nc1cccc2ccccc12)c1c(O)n(Cc2ccccc2)c(=O)[nH]c1=O,n,n,n,u,n,n
COc1ccc(C(=O)COc2ccc3ccc(=O)oc3c2)c(OC)c1,n,x,n,n,n,n
COc1ccc(-c2cc(=O)c3c(O)c(OC)c(OC)c(OC)c3o2)cc1,n,u,n,n,x,x
CC(=O)NCCC(=O)N1CCc2c([nH]c3ccccc23)C1c1cccc(C)c1 (stereo unspecified),n,n,n,u,19,n
Cc1ccc(NC(=O)Cc2c(O)c3ccccc3[nH]c2=O)c(C)c1,n,n,n,n,18,n
CCCCn1c(N)c(N(CCC(C)C)C(=O)CSc2nc3ccccc3n2C)c(=O)[nH]c1=O,n,10µM,n,n,x,x
O=C(CC(=O)c1ccccc1)Nc1ccccn1,n,n,n,n,43.2,76.5
O=C1CCC(C(=O)Nc2cccc(Oc3ccccc3)c2)=NN1,n,n,n,u,15,n
Cc1ccc2c(COC(=O)c3ccccc3Cl)cc(=O)oc2c1,n,n,n,u,42,59
CSc1nc(SCC(=O)NC(c2ccccc2)c2ccccc2)c2c3c(sc2n1)CN(C)CC3,n,1.8µM,u,9.2µM,n,n
Oc1ccc(/C=N/NC(=S)NC2CC3CCC2C3)cc1 (stereo unspecified),n,n,11.2µM,u,16.5,n
Nc1ncnc2c1ncn2C1C=C(CO)C(O)C1O (stereo unspecified),n,u,0.25µM,u,x,x
O=C(NCC1CCN(Cc2ccccc2)CC1)[C@H]1O[C@@H](n2ccc(=O)[nH]c2=O)[C@H](O)[C@@H]1O,n,x,x,x,x,x
CCN(c1ccc(OC)cc1)S(=O)(=O)c1cc(-c2cc(C)no2)ccc1OC,n,u,x,x,n,n
Cc1ccc(N2CC(C(=O)Nc3nnc(SCC(N)=O)s3)CC2=O)cc1C (stereo unspecified),n,x,n,n,n,n
Cc1nn(C)c(C)c1C1Nc2ccccc2C(=O)N1O (stereo unspecified),n,n,n,n,16.1,n
SMILES,FMDV inh,HCV inh,Lassa entry inh,Marburg entry inh,Cycloheximide cs,Shiga inhibitor
O=C(c1ccco1)c1cn(CC(=O)N2CCCc3ccccc32)c2ccccc12,u,11µM,n,u,24,n
Cc1ccc(C(=O)COC(=O)c2ccccc2NC(=O)c2ccccc2)cc1[N+](=O)[O-],n,n,n,n,n,n
O=C(N/N=C/c1cc([N+](=O)[O-])ccc1O)c1cccc2cc[nH]c12,n,u,x,x,33,31
COC(=O)C1=C(c2ccc(F)cc2OCc2ccccc2)C[C@@H]2CC[C@H]1N2C(=O)NCCOc1ccc(OC)cc1,n,u,x,x,x,x
CN(C)CCNC(=O)c1[nH]c(C(F)(F)F)nc1-c1ccccc1,n,x,x,x,x,x
O=C(Nc1ccc2c(c1)C(=O)OC2)c1ccc(Cl)cc1,n,n,n,n,18.2,n
CN(C)c1oc(-c2ccccc2[N+](=O)[O-])nc1C#N,n,n,x,x,n,n
Cc1nc(CS(=O)(=O)c2ccccc2)cc(Sc2ccc(Cl)cc2Cl)n1,n,u,n,u,16.9,68.3
CCOC(=O)Cc1nnc(NCc2ccccc2)c2ccccc12,n,n,x,x,n,n
COc1ccc(CNC(=O)CN2C(=O)NC(C)(c3cccc(Br)c3)C2=O)cc1 (stereo unspecified),n,n,x,x,n,n
Cn1nc(C(=O)N2CCN(c3ccc([N+](=O)[O-])cc3)CC2)c2c1-c1ccccc1S(=O)(=O)C2,n,n,x,x,n,n
Cc1cc(C)cc(NC(=O)c2cc(C)n(Cc3cccs3)c2C)c1,n,u,n,u,48.9,53.0
Cc1nn(-c2nc3ccccc3s2)c(N)c1Sc1ccc(F)cc1,x,n,n,u,20,48
COc1ccc2nc(NC(=O)/C=C/c3ccc4c(c3)OCO4)sc2c1,x,n,x,x,n,n
CN(Cc1ccccc1)C(=O)c1cccc(NC(=O)Cc2ccc(NC(=O)C3CCN(C(=O)C4CCCCC4)CC3)cc2)c1,u,n[8.37 µM],x,x,x,x
CC12CCC(=O)C=C1CCC1C2CCC2(C)C(c3csc(N)n3)CCC12 (stereo unspecified),13µM,10µM,13µM,u,x,x
O=C(NCc1ccccc1)Nc1cccn(Cc2ccccc2Cl)c1=O,u,13µM,x,x,n,50
Cc1cc(C(=O)CSc2ccc3c(c2)OCCO3)c(C)n1C1CC1,n,n,u,u,67,92
CCCSC1=C(C#N)C(c2ccccc2OCC)CC(=O)N1 (stereo unspecified),n,u,n,n,n,n
COc1ccc(C(=O)NC(=S)Nc2ccccc2N2CCCCC2)cc1[N+](=O)[O-],u,13µM,u,u,n,n
CN(CC(=O)Nc1cccc(F)c1)C(=O)CSc1ccc(Br)cc1,n,n[8.37 µM],u,n,x,x
CCOC(=O)c1sc(NC(=O)c2ccc(OC(C)=O)cc2)nc1C,n,u,x,u,21,56
CC(C)(O)CN(C(=O)c1ccccc1)C1CCCCC1,n,n,n,n,x,x
CCOc1ccc(NC(=O)CN(C)C(=O)c2ccc(C)c(S(=O)(=O)N3CCCCC3)c2)cc1OCC,n,n,u,n,n,n
COc1ccc(-c2nc(Cn3c(SCc4cccc(F)c4)nc4ccncc43)c(C)o2)cc1OC,n,n,x,n,12,n
SMILES,FMDV inh,HCV inh,Lassa entry inh,Marburg entry inh,Cycloheximide cs,Shiga inhibitor
COc1ccc(CNC(=O)c2cc3cc(C)ccc3n2C)cc1,n,x,u,u,x,x
Cc1ccc(NC(=O)Cn2c(=O)c3cccn3c3ccccc32)cc1,n,n,x,x,n,n
CCS(=O)(=O)N1Cc2ccccc2CC1C(=O)Nc1ccc(F)c(F)c1 (stereo unspecified),n,n,n,n,37.0,81.8
CC(=O)C1=C(O)C(=O)N(CCCN2CCOCC2)C1c1ccccc1[N+](=O)[O-] (stereo unspecified),n,n,n,u,35,105
CCn1c(SCC(=O)Nc2ccc(OC)cc2)nc2nc3c(cc2c1=O)COC(C)(C)C3,n,u,x,x,n,n
Cc1ccccc1-c1nc(CN2CCC(C(=O)NCCCN3CCCC3)CC2)c(C)o1,n,14.1µM,u,u,n,n
Cc1ccc([N+](=O)[O-])cc1N/C=C1\CCc2ccccc2C1=O,n,n,n,n,12.7,52.4
CCOC(=O)c1cnn(-c2cc(C(C)(C)C)nc3c(-c4ccccc4)c(C)nn23)c1N,n,n,u,n,n,n
O=C(COC(=O)CCC(=O)c1ccc(F)cc1)Nc1cccc(S(=O)(=O)N2CCOCC2)c1,n,n,n,n,n,n
CC1(C(=O)OCc2cc(=O)n3cc(Br)ccc3n2)CC1(Cl)Cl (stereo unspecified),n,n,n,u,36.4,77.8

# High-throughput results: PubChem BioAssay, National Center for Advancing Translational Sciences (NCATS)
